# Measurements from PubChem BioAssay (NCI).
# The panel holds about 79,000 compounds, 15% with a hit somewhere; the sample as a whole holds those more often. Values without a mark were called inactive. Active and inactive are the calls of the source. Cut-off read from the data, not from the text of the source: active = growth inhibition above about 70%; inactive = the rest.
# How the values were obtained:
# [1] = NCI Yeast Anticancer Drug Screen. Data for the rad50 strain (AID 155);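 note: 0% = growth of vehicle-only cultures of the same strain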; details: S. cerevisiae rad50 strain growth inhibition, stronger effect = higher value
# In short: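 Cells are treated with compound, grown, and their growth is then scored against vehicle-only cultures of the same repair-deficient yeast strain.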
# [2] = NCI Yeast Anticancer Drug Screen. Data for the mec2-1 strain (AID 157); details: S. cerevisiae mec2-1 strain, stronger effect = higher value
# In short: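 Strain: mec2-1 (DNA repair/cell cycle alteration). Compound exposure, then growth measured; inhibition expressed relative to vehicle.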
# [3] = NCI Yeast Anticancer Drug Screen. Data for the sgs1 mgt1 strain (AID 161);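 note: 0% = growth of cultures given vehicle only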; details: S. cerevisiae sgs1 mgt1 strain, stronger effect = higher value
# In short: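 Genetically altered yeast, compound exposure, growth inhibition relative to vehicle.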
# [4] = NCI Yeast Anticancer Drug Screen. Data for the cln2 rad14 strain (AID 165);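 note: 0% = growth equal to vehicle treated cultures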; details: S. cerevisiae cln2 rad14 strain, stronger effect = higher value
# In short: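 Compounds are applied to the cln2 rad14 yeast strain, and growth is then compared with that of vehicle-treated cultures to give inhibition.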
# [5] = NCI Yeast Anticancer Drug Screen. Data for the bub3 strain (AID 167); details: S. cerevisiae bub3 mutant strain, stronger effect = higher value
# In short: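 Part of a panel of yeast mutants defective in DNA damage repair or cell cycle regulation. Each strain is grown with compound, and inhibition is calculated relative to solvent-treated cultures.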
# [6] = NCI Yeast Anticancer Drug Screen. Data for the mlh1 rad18 strain (AID 175); details: S. cerevisiae mlh1 rad18 strain growth inhibition, stronger effect = higher value
# In short: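 Read-out is yeast growth inhibition, calculated against vehicle-only controls. The compound was applied to a strain engineered with DNA damage repair alterations.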
# [7] = at 5.0 µM (retest, dose inferred, filed as 0.5)
# [8] = at 50.0 µM (retest, dose inferred, filed as 5.0)
SMILES,"growth inhibition [1, 7]","growth inhibition [1, 8]",growth inhibition ([1]; at 50.0 µM),"growth inhibition [2, 7]","growth inhibition [2, 8]",growth inhibition ([2]; at 50.0 µM),"growth inhibition [3, 7]","growth inhibition [3, 8]",growth inhibition ([3]; at 50.0 µM),"growth inhibition [4, 7]","growth inhibition [4, 8]",growth inhibition ([4]; at 50.0 µM),"growth inhibition [5, 7]","growth inhibition [5, 8]",growth inhibition ([5]; at 50.0 µM),"growth inhibition [6, 7]","growth inhibition [6, 8]",growth inhibition ([6]; at 50.0 µM)
CC[n+]1c(/C=C/c2ccc(N(CCCl)CCCl)cc2)ccc2cc(I)ccc21,99% (active),99% (active),91% (active),99% (active),99% (active),90.8% (active),99% (active),99% (active),89.5% (active),99% (active),99% (active),88.9% (active),99% (active),99% (active),91.5% (active),99% (active),99% (active),88.7% (active)
CC1=C(CO)C(=O)OC(C(C)C2CCC3C4CC5OC56C(O)C(N5CC5)=CC(=O)C6(C)C4CCC23C)C1 (centres undefined),-7%,43%,76.8% (active),3%,49%,75.5% (active),-2%,42%,70.2% (active),23%,57%,28.9%,13%,77% (active),75.2% (active),-1%,78% (active),69.8%
[C-]#[O+].[C-]#[O+].[Ir].[O-]c1ccc2ccccc2c1N=Nc1ccccc1,-4%,-4%,74.5% (active),-11%,-11%,69.5%,15%,15%,62.1%,-2%,-2%,50.7%,-20%,-20%,55.1%,-18%,-18%,69.5%
Cc1ccc2c[c]1[Hg][CH2]COS2(=O)=O,33%,98% (active),94.7% (active),16%,99% (active),98% (active),48%,99% (active),97.5% (active),9%,98% (active),98.7% (active),-2%,99% (active),99.2% (active),24%,97% (active),98.2% (active)
O=C1C=C(Cl)C(=O)C=C1Cl,17%,99% (active),99.2% (active),13%,100% (active),99.5% (active),10%,99% (active),99.5% (active),5%,91% (active),86.7% (active),5%,99% (active),99.3% (active),11%,99% (active),99.3% (active)
CCC[CH2][Sn]([CH2]CCC)([S]C#N)[S]C#N,95% (active),97% (active),89.3% (active),96% (active),97% (active),91% (active),93% (active),97% (active),90.5% (active),93% (active),97% (active),86% (active),96% (active),96% (active),89.1% (active),97% (active),97% (active),88% (active)
O=C1NC(=O)C([N+](=O)[O-])C(=O)N1,0%,-5%,62.9%,-14%,-4%,30.1%,9%,-8%,34.5%,29%,39%,48.5%,15%,43%,66.8%,10%,16%,18.8%
CC(C)c1c(O)c(O)c2c(c1O)C(=O)C(O)=C1C(C)(C)CCC[C@@]12C,48%,95% (active),86.8% (active),72% (active),96% (active),88.8% (active),79% (active),95% (active),88.6% (active),64%,96% (active),85.8% (active),84% (active),95% (active),84.9% (active),86% (active),89% (active),80.4% (active)
COc1ccc(C2N(Cc3ccc(N(CCCl)CCCl)cc3C)CCCN2Cc2ccc(N(CCCl)CCCl)cc2C)cc1,10%,98% (active),97.1% (active),-32%,96% (active),99% (active),3%,99% (active),99% (active),2%,94% (active),75% (active),26%,96% (active),98.3% (active),18%,97% (active),98.5% (active)
Nc1c(Cl)cccc1C(=O)O,3%,4%,54%,-2%,0%,26.8%,1%,6%,45.7%,-4%,-7%,13.4%,3%,1%,23.9%,2%,5%,34.9%
[Cl][Sn]([c]1ccccc1)[c]1ccccc1,41%,93% (active),80.8% (active),30%,96% (active),85.8% (active),56%,99% (active),89% (active),34%,97% (active),54.2%,57%,98% (active),87.8% (active),30%,90% (active),83.5% (active)
O=[N+]([O-])/C=C/c1cc2c(cc1Br)OCO2,78% (active),89% (active),98.5% (active),53%,89% (active),99.2% (active),73% (active),87% (active),97.9% (active),26%,62%,94.2% (active),48%,89% (active),82.5% (active),68%,88% (active),98.5% (active)
C=C(C)C(=O)OC1CCC2(C)C(CCC3C2CCC2(C)C(c4ccc(=O)oc4)CC4OC432)C1 (centres undefined),7%,67%,71.9% (active),7%,48%,66.7%,-10%,57%,63.8%,26%,64%,60.2%,16%,80% (active),71.3% (active),21%,73% (active),63.9%
CC(C)COP(=O)(OCC(C)C)C(=O)Nc1ccc(Cl)cc1,-1%,80% (active),57.1%,-19%,44%,15.2%,11%,89% (active),24.9%,9%,49%,22.6%,-2%,58%,25.1%,2%,79% (active),33.6%
CCC[CH2][Sn]1([CH2]CCC)[O]C(c2ccccn2)S(=O)(=O)[O]1 (centres undefined),19%,19%,90.2% (active),12%,12%,91.2% (active),18%,18%,90.1% (active),5%,5%,90.5% (active),1%,1%,91.3% (active),10%,10%,88.3% (active)
CCN(CC)CC(=O)O[C@]1(CC)C(=O)OCc2c1cc1n(c2=O)Cc2cc3ccccc3nc2-1,93% (active),97% (active),83.2% (active),58%,98% (active),87% (active),45%,97% (active),85.1% (active),44%,93% (active),62.5%,43%,97% (active),81.5% (active),91% (active),96% (active),85.6% (active)
[Cl][Sn]([Cl])([c]1ccccc1)[c]1ccccc1.c1ccncc1.c1ccncc1,93% (active),97% (active),98% (active),61%,99% (active),99.1% (active),94% (active),99% (active),99% (active),71% (active),98% (active),98.8% (active),92% (active),98% (active),97.9% (active),95% (active),96% (active),98.7% (active)
CCCCCCCCCCCC(=O)[O][Hg][c]1ccccc1,99% (active),99% (active),99.4% (active),100% (active),100% (active),99.7% (active),100% (active),99% (active),99.7% (active),99% (active),99% (active),99.4% (active),99% (active),99% (active),99.5% (active),99% (active),99% (active),99.7% (active)
